Assay outcomes (PubChem BioAssay)
IL1B secr inh – inflammasome signaling inhibition, IL-1 beta readout; activity change, % at 57.5 µM; THP-1 LPS/ATP IL-1B secretion, AlphaLISA, 16 h; hits give low values; 4.7% of 360,000 active; in the data active = activity change below about -50%; inconclusive = mostly about -30% to -49%
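THP-1 cells pretreated 1 hr with compounds (up to 57.5 uM final), then stimulated with LPS (250 ng/mL final) plus ATP (1.25 mM final); secreted IL-1B measured by AlphaLISA after 16 hr, decreased signal indicating inhibition.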
Six1-Eya2 blk – inhibitors of human Six1/Eya2 interaction | AlphaScreen GST-Six1/His-Eya2 binding, biochemical; hits give low values | 0.56% of 360,000 active | activity change, % (no concentration beside the values); in the data active = activity change below about -65%; inconclusive = mostly about -30% to -63%
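Compounds are tested against tagged Six1 and Eya2 proteins bridged by glutathione donor and nickel acceptor beads; after a one-hour incubation at 37 °C without light, AlphaScreen emission is recorded.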
TDP1 inh – TDP1 (human) enzyme inhibition | recombinant TDP1, AlphaScreen DNA substrate cleavage | Potency, µM (highest dose often 130 µM), usual class: inhibitors | 0.28% of 350,000 active; note: nearly all actives have a fitted effect of over 40% in size
Target sequence (Q9NUW8 whole entry, looked up): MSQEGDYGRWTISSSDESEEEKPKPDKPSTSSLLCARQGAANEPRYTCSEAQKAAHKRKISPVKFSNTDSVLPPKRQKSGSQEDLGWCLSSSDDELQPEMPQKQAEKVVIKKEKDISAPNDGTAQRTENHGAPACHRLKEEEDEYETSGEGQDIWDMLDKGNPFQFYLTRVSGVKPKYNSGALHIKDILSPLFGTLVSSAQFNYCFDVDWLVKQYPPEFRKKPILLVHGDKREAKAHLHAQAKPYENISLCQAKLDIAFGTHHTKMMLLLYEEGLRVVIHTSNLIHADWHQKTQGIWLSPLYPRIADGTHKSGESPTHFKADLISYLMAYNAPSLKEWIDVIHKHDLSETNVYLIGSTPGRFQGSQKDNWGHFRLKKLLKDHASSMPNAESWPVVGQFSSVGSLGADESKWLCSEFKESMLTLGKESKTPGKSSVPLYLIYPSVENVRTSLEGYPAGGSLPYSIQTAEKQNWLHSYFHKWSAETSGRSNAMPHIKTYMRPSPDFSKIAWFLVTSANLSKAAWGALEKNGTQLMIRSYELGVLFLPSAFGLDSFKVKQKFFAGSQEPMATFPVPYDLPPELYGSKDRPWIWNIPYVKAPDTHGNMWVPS
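Enzyme-compound mixtures sat 15 min at room temperature, followed by a 5 min reaction with 15 nM final substrate and 10 min with AlphaScreen beads. Recombinant human Tdp1 was used at 1 nM final.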
DT40 TDP1 no CPT – qHTS for Inhibitors of human tyrosyl-DNA phosphodiesterase 1 (TDP1): qHTS in cells in absence of CPT; AID 686978, 2013; DT40 Tdp1-/- hTDP1 cells, no CPT, ATP luminescence, 48 h; 15% of 420,000 active; Potency, µM (series often up to 46.2 µM), usual class: inhibitors; note: nearly all actives have a fitted effect of over 55% in size
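Chicken DT40 Tdp1-/- cells complemented with human TDP1, screened without camptothecin (DMSO vehicle only), 400 cells/well. Compounds pin-transferred, cells incubated at 37 °C for at least 48 hr. Growth read as ATP-dependent luminescence (CellTiter-Glo, 30 min at RT).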
DT40 TDP1 CPT – growth inhibition of DT40 Tdp1-/-;hTDP1 cells with camptothecin (screen for TDP1 inhibitors); 12% of 420,000 active; chicken DT40 Tdp1-/-;hTDP1 cells + 20 nM CPT, ATP luminescence, 48 h; Potency, µM (top dose mostly 46.2 µM), hits mostly inhibitors; note: nearly all actives have a fitted effect of over 55% in size
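Chicken DT40 Tdp1-/- cells complemented with human TDP1, 400 cells/well, exposed to compounds plus 20 nM camptothecin for at least 48 h at 37 C; viability read as ATP content by CellTiter-Glo luminescence.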
CtBP-E1A blk – CtBP/E1A binding inhibition. AlphaScreen GST-E1A/His-CtBP binding, 1536-well; hits give low values. activity change, % (test concentration not listed). 0.49% of 340,000 active. AID 651724; in the data active = activity change below about -65%; inconclusive = mostly about -30% to -63%
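Steps: dispense buffer (Tris pH 8.0, NaCl 300 mM, TCEP 1 mM, BSA, Tween 20); add 5X protein mix (GST-E1A, His-CtBP, 125 nM each); pin 23 nL compound; 2 h at 37 °C, dark; add 5X beads (50 ug/mL); 1 h; read.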
Numbers stand for hits; – = inactive; ? = inconclusive; · = not tested or not shown; [ ] = another dose, or the depositor's remark. Shown are actives, neighbours in structure and some others; about 18% of the full set was active somewhere. Unless noted, calls come from the whole dose curve; as a rule, active = well fitted curve in the direction sought with a large enough effect; inconclusive = small, poorly fitted or top-dose-only effect, or another doubt; inactive = no such curve, though single readings can be large; an effect the other way counts as inactive or inconclusive.

SMILES | IL1B secr inh | Six1-Eya2 blk | TDP1 inh | DT40 TDP1 no CPT | DT40 TDP1 CPT | CtBP-E1A blk
C=CCOC(=O)C1=C[C@@H](c2ccccc2)[C@H](CCCO)[C@@H](OCC)O1 | – | – | – | ? | 14.6µM | –
Cc1ccc(C(=O)Nc2ccc3c(c2)N(C)C(=O)c2ccccc2S3)cc1F | · | · | – | 0.82µM | 1.03µM | ·
CC(C)(C)NC(=O)CSc1nc2ccc(NC(=O)CSc3nnc(N)s3)cc2s1 | – | – | – | 9.2µM | 21µM | –
CCc1ccc(CNC(=O)c2cc3n(n2)CCCN(Cc2ccccc2)C3=O)cc1 | · | · | – | ? | 16µM | ·
O=C(CN1C(=O)c2ccccc2C1=O)Nc1sc2c(c1C(=O)NCc1ccco1)CCCC2 | – | – | – | – | – | –
COc1ccc(-c2cc(C(=O)NC3CCCC3)c3ccccc3n2)cc1 | – | – | – | ? | ? | ·
CCOc1ccccc1C(=O)Nc1cccc(-c2ccc3nncn3n2)c1 | – | ? | – | 23.1µM | 23.1µM | ?
COc1cccc(NC(=O)N2CCC(NC(=O)C(Cc3ccccc3F)NC(C)=O)CC2)c1 (stereo unspecified) | – | – | · | – | – | –
CC(=O)Nc1ccc(N2CCOCC2)c(S(=O)(=O)Nc2ccccc2Cl)c1 | – | – | · | – | – | –
CCC1CN(C(=O)Nc2cccc3c2CCCC3)c2ccccc2O1 (stereo unspecified) | · | · | – | 16µM | ? | ·
Cc1ccc(N2CCN(C(=O)C3CCN(c4ncnc5c4nc4n5CCCCC4)CC3)CC2)c(C)c1 | · | · | – | ? | 20.6µM | ·
Cc1cccc(CNc2ncc(-c3cccc([N+](=O)[O-])c3)n2C)c1 | – | – | – | 16.4µM | ? | ·
Cc1ccc(NC(=O)CCOc2ccccc2C)cc1C | ? | – | – | ? | – | –
CCC(Sc1nc(C)cc(C)n1)C(=O)Nc1ccc(S(N)(=O)=O)cc1 (stereo unspecified) | – | – | – | – | – | –
COc1c(S(=O)(=O)N2CCN(C(=O)c3ccco3)CC2)ccc(Cl)c1Cl | – | – | – | – | – | –
CCC(C)C(NC(=O)c1ccccc1NC(=O)c1ccco1)C(=O)NNC(=O)c1ccc(OC)cc1 (stereo unspecified) | – | – | – | – | ? | –
COC(=O)c1c(NC(=O)c2c(OC)cccc2OC)sc2c1C(C(=O)OC)CC2 (stereo unspecified) | – | – | · | ? | ? | –
CCOc1ccc(NC(=O)CC2C(=O)N(c3cccc(C)c3)C(=O)N2Cc2cccs2)cc1 (stereo unspecified) | · | · | – | 21µM | ? | ·
CN(Cc1ccccc1)S(=O)(=O)c1ccc(Cl)c(C(=O)N2CCC(C(N)=O)CC2)c1 | – | – | – | 10.3µM | 23.1µM | –
O=S1(=O)C[C@H](N2CCN(CCO)CC2)[C@@H](COCc2ccccc2)N1 | – | – | · | – | – | –
C(=C\c1cccc2ccccc12)/c1nnc(-c2cccs2)o1 | – | – | · | ? | 29.1µM | –
O=C1NC(=S)S/C1=C\c1cc2ccccc2nc1N1CCCCC1 | – | – | – | 21µM | 21µM | –
N#C/C(=C\c1ccc(OCc2ccccc2)cc1)C(=O)Nc1nc2c(s1)CCN(Cc1ccccc1)C2 | – | – | – | 21µM | 23µM | –
CC(=O)COc1cccc2ccc(/C=C/c3ccc(Br)s3)nc12 | – | – | · | ? | 21µM | ·
COc1ccc(OC)c(CNC(=O)Cc2ccc(NC(=O)N3CCCCc4ccccc43)cc2)c1 | · | · | – | 9.2µM | 12µM | ·
SMILES | IL1B secr inh | Six1-Eya2 blk | TDP1 inh | DT40 TDP1 no CPT | DT40 TDP1 CPT | CtBP-E1A blk
O=C(Nc1ccc(C(O)(C(F)(F)F)C(F)(F)F)cc1)c1ccc(Cl)c([N+](=O)[O-])c1 | -100.7 | – | – | 18.4µM | 11.6µM | –
Cc1nn(-c2cccc(Cl)c2)c2c1C(c1cccnc1)C(C#N)=C(N)O2 (stereo unspecified) | – | – | – | ? | ? | –
COC(=O)C1=C(C)OC(N)=C(C#N)C1c1cccnc1 (stereo unspecified) | – | – | – | ? | 20.6µM | –
CC1CC2(C)Oc3ccccc3CC2C(C)C1CNCCCN(C)C (stereo unspecified) | ? | – | – | 1.2µM | 4.1µM | –
COc1ccc(CN(CCC(c2ccccc2)c2ccc(OC(C)C)cc2)C(=O)CCl)cc1OC (stereo unspecified) | -99 | – | – | 2.9µM | 2.1µM | –
O=C(C1CCCN(S(=O)(=O)c2cccc3nsnc23)C1)N1CCN(c2ccccc2)CC1 (stereo unspecified) | · | · | – | 21µM | 16µM | ·
COc1ccc(Cl)c(N2CCN(CCCNC(=O)Nc3ccc(C)cc3)CC2)c1 | -56 | ? | – | ? | ? | ?
Cc1ccc(C)c(-c2[nH]c3c(c2-c2c(-n4cccc4)n(C)c(=O)[nH]c2=O)c(=O)[nH]c(=O)n3C)c1 | · | · | – | – | – | ·
CN(c1ccccc1)S(=O)(=O)c1nnc(NC(=O)c2cccs2)s1 | · | · | – | – | – | ·
Cc1ccc(NC(=S)NCc2ccccc2)c(C)c1 | – | – | · | ? | 23.1µM | –
CC1CCN(C(=O)c2[nH]cnc2C(=O)Nc2ccccc2F)CC1 | ? | – | · | – | – | –
CC1=NN(C(=O)CSCc2ccccc2)C(O)(c2ccc(F)cc2)C1 (stereo unspecified) | – | – | – | – | – | –
CCOc1ccccc1CNC(=O)Cn1nc(C)c2nn(-c3ccc(Cl)cc3)c(C)c2c1=O | · | · | – | 18µM | ? | ·
O=C1C=C(C2CCCCC2)C(=O)c2ccccc21 | – | – | · | 14.6µM | 20.6µM | –
COc1ccc(OC)c(CN2CCN(C(=O)CNC(=O)c3ccc(C(C)(C)C)cc3)CC2)c1 | – | – | – | ? | ? | –
CCOC(=O)c1c(C)nc2ccccn12 | – | – | – | – | – | –
O=c1[nH][nH]cc1C=Nc1ccccc1O | – | -77 | – | ? | ? | -83
COc1cccc(-c2nnc(SCc3ccc(C#N)cc3)n2Cc2ccco2)c1 | ? | – | – | 23µM | ? | –
Cc1cccc(C)c1OCCCCN1CCNCC1 | – | – | – | – | – | –
Cc1cc(NC(=O)CSc2nc3ccccc3c(=O)n2Cc2ccccc2)no1 | – | – | – | – | – | –
Cc1cccc(N2CCN(C(=O)CCNS(=O)(=O)c3ccc4c(c3)oc(=O)n4C)CC2C)c1 (stereo unspecified) | – | – | – | ? | ? | –
COc1ccc(CNC(=O)CCC(=O)N2CC3CCCN3c3ccccc32)cc1 (stereo unspecified) | · | · | – | 21µM | 12µM | ·
C[C@@H]1CN([C@H](C)CO)S(=O)(=O)c2ccc(Br)cc2O[C@@H]1CN(C)C(=O)CN1CCOCC1 | – | – | · | – | – | –
COc1cccc(-c2ncc3ccccc3c2COC(=O)N(C)C)c1 | – | – | – | 18.4µM | 18.4µM | –
